High-throughput results as filed in PubChem BioAssay.
The entries come from a sample that favours hits as a whole.
HT1080 IDH1KD tx = qHTS for induction of synthetic lethality in tumor cells producing 2HG: qHTS for the HT-1080-IDH1KD cell line; HT-1080 IDH1 knockdown viability, ATP luminescence, 48 h; Potency, µM (titrated, usually from 46.1 µM), inactives show at the top dose activity, negative = toxicity, actives largely listed as cytotoxic; 360,000 compounds, 2% hits;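 also: potency is read from the fitted curve at half-maximal effect; 0% = DMSO wells and -100% = cell-free medium wells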
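Cytotoxicity counter-line: IDH1KD HT-1080, 48 h, CellTiter-Glo. Curves classed by r2, magnitude and activity.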
HT1080NT lethal = qHTS for induction of synthetic lethality in tumor cells producing 2HG: qHTS for the HT-1080-NT fibrosarcoma cell line; HT-1080-NT fibrosarcoma viability, CellTiter-Glo ATP luminescence, 48 h; Potency, µM (titrated, usually from 46.1 µM), without a hit: at the highest dose activity, negative = less viability, most hits filed as cytotoxic; 360,000 compounds, 1.6% hits;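 also: NT is the 2HG producing partner of a matched IDH1 knockdown line; potency is read from the fitted curve at half-maximal effect; 0% = DMSO-treated cells and -100% = media-only wells without cells; nearly all actives have a fitted effect of over 55% in size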
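HT-1080-NT; 750 cells/well; 5% FBS RPMI; 48 h compound, 37 degrees C; CellTiter-Glo luminescence; curve fitting and curve-class assignment.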
IL1B secr inh = qHTS for Inhibitors of Inflammasome Signaling: IL-1-beta AlphaLISA Primary Screen; 360,000 compounds, 4.7% hits; activity change, % at 57.5 µM; THP-1 LPS/ATP IL-1B secretion, AlphaLISA, 16 h; hits give low values; in the data active = activity change below about -50%; inconclusive = mostly about -30% to -49%
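THP-1 cells pretreated 1 hr with compounds (up to 57.5 uM final), then stimulated with LPS (250 ng/mL final) plus ATP (1.25 mM final); secreted IL-1B measured by AlphaLISA after 16 hr, decreased signal indicating inhibition.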
12-LOX inh = Primary qHTS assay for inhibitors of human arachidonate 12S-lipoxygenase (ALOX12): Round 2; Polyunsaturated fatty acid lipoxygenase ALOX12 (Homo sapiens), P18054; purified 12hLO, xylenol orange hydroperoxide absorbance; Potency, µM (highest dose often 108 µM), for inactives: at the top dose activity change, negative = inhibition, most hits filed as inhibitors; 580,000 compounds, 1.1% hits; AID 1671190, 2021; also: potency is read from the fitted curve at half-maximal effect
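Hydroperoxide product was detected by ferrous iron/xylenol orange as the 573 to 405 nm absorbance ratio. Arachidonic acid at 40 uM (final) was turned over for 30 min at room temperature by 150 nM human 12hLO, pH 7.0 Hepes buffer, after 15 min compound preincubation.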
DT40 TDP1 no CPT = qHTS for Inhibitors of human tyrosyl-DNA phosphodiesterase 1 (TDP1): qHTS in cells in absence of CPT; DT40 Tdp1-/- hTDP1 cells, no CPT, ATP luminescence, 48 h; Potency, µM (top dose mostly 46.2 µM), for the others: top-dose activity change, negative = growth inhibition, usual class: inhibitors; AID 686978, 2013; 420,000 compounds, 15% hits; also: potency is read from the fitted curve at half-maximal effect; nearly all actives have a fitted effect of over 55% in size
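Growth of hTDP1-complemented DT40 Tdp1-knockout cells is measured by ATP luminescence after at least 48 hr compound exposure at 37 °C, with DMSO substituting for the 20 nM CPT used in the parallel screen.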
DT40 TDP1 CPT = qHTS for Inhibitors of human tyrosyl-DNA phosphodiesterase 1 (TDP1): qHTS in cells in presence of CPT; chicken DT40 Tdp1-/-;hTDP1 cells + 20 nM CPT, ATP luminescence, 48 h; Potency, µM (titrated, usually from 46.2 µM), for the others: at the top dose activity change, negative = growth inhibition, usual class: inhibitors; 420,000 compounds, 12% hits; AID 686979, 2013; also: potency is read from the fitted curve at half-maximal effect; nearly all actives have a fitted effect of over 55% in size
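Chicken DT40 Tdp1-/- cells complemented with human TDP1, 400 cells/well, exposed to compounds plus 20 nM camptothecin for at least 48 h at 37 C; viability read as ATP content by CellTiter-Glo luminescence.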
* marks the source's active call; other numbers are inactive results; [ ] = dose if it differs, or a comment. Unless noted, calls follow the shape of the dose curve; as a rule, active = well fitted curve in the direction sought with a large enough effect; inconclusive = small, poorly fitted or top-dose-only effect, or another doubt; inactive = no such curve, though single readings can be large; an effect the other way counts as inactive or inconclusive. Unless noted, % is scaled to controls: 0 for no effect and ±100 for the full control effect.

How did O=S(=O)(NCCO)c1ccc(Cl)c(Cl)c1Cl do in these assays?
12-LOX inh: -20.6%

What do the screens show for `O=C(Nc1nnc(-c2ccccc2Cl)o1)c1ccc(S(=O)(=O)N2CCCCCC2)cc1`?
HT1080 IDH1KD tx: 8.2µM*; HT1080NT lethal: 4.11µM*; IL1B secr inh: 42.8; DT40 TDP1 no CPT: 5.8µM*; DT40 TDP1 CPT: 4.61µM*

What do the screens show for `Cc1occc1-c1nnc(SCC(=O)c2ccc(F)cc2)n1Cc1ccco1`?
HT1080 IDH1KD tx: 3.1%; HT1080NT lethal: -0.6%; IL1B secr inh: -9.5; 12-LOX inh: 0.0%; DT40 TDP1 no CPT: inconclusive; DT40 TDP1 CPT: inconclusive

How did c1cc(C2CCN(Cc3nc(-c4ccc5c(c4)OCO5)no3)CC2)ccn1 do in these assays?
HT1080 IDH1KD tx: inconclusive; HT1080NT lethal: inconclusive; IL1B secr inh: -25.5; 12-LOX inh: -28.8%; DT40 TDP1 no CPT: 11.6µM*; DT40 TDP1 CPT: 20.6µM*

How did O=C(CC(F)(F)F)NCCc1noc(C2CC2)n1 do in these assays?
12-LOX inh: -6.1%

Results for CC(=O)Nc1ccc(NC(=O)CCn2nnc3ccccc32)cc1 ?
HT1080 IDH1KD tx: 11.2%; HT1080NT lethal: -0.4%; IL1B secr inh: -10.5; 12-LOX inh: -10.0%; DT40 TDP1 no CPT: 23.1µM*; DT40 TDP1 CPT: inconclusive

What do the screens show for `COc1cc2nc(N3CCCCC3)nc(NC(C)C)c2cc1OC`?
HT1080 IDH1KD tx: inconclusive; HT1080NT lethal: inconclusive; DT40 TDP1 no CPT: inconclusive; DT40 TDP1 CPT: 5.01µM*

Results for COc1ccc(C(=O)NC(=S)Nc2ccccc2N2CCOCC2)cc1Br ?
HT1080 IDH1KD tx: 5.0%; HT1080NT lethal: 5.0%; IL1B secr inh: -21.8; 12-LOX inh: 15.8µM*; DT40 TDP1 no CPT: 18.4µM*; DT40 TDP1 CPT: inconclusive

How did COCC1CN(C2CCC2)CC12CCN(C(=O)c1cccc(OC)c1)CC2 (stereo not given) do in these assays?
12-LOX inh: 18.3%

What do the screens show for `CCN(CC)S(=O)(=O)c1ccc(N2CCCCC2)c(NC(=O)/C(C#N)=C/c2ccc(OC)cc2)c1`?
HT1080 IDH1KD tx: 5.9%; HT1080NT lethal: -5.4%; IL1B secr inh: -8.8; 12-LOX inh: -12.9%; DT40 TDP1 no CPT: 16.4µM*; DT40 TDP1 CPT: inconclusive

What do the screens show for `COc1ccc(NC(=O)C(=O)Nc2ccc3nc4n(c(=O)c3c2)CCCCC4)c(OC)c1`?
12-LOX inh: 4.2%; DT40 TDP1 no CPT: -6.9%; DT40 TDP1 CPT: -6.9%

Results for CCOc1ccc(C(=O)Nc2ccc(-c3cn4ccc(C)nc4n3)cc2)cc1OCC ?
12-LOX inh: -28.9%

Results for CCN(CC)CCn1c(=N)n(CC(O)COc2ccccc2)c2ccccc21 (stereo not given) ?
HT1080 IDH1KD tx: inconclusive; HT1080NT lethal: 16.4µM*; IL1B secr inh: -29.1; 12-LOX inh: -8.6%; DT40 TDP1 no CPT: 18.4µM*; DT40 TDP1 CPT: inconclusive

Results for N#CC1=C(N)N(c2ccccc2)C(c2cccc([N+](=O)[O-])c2)C1(C#N)C#N (stereo not given) ?
HT1080 IDH1KD tx: -3.0%; HT1080NT lethal: -1.2%; IL1B secr inh: -21.5; 12-LOX inh: 0.0%; DT40 TDP1 no CPT: 16.4µM*; DT40 TDP1 CPT: inconclusive

What do the screens show for `O=C(Nc1ccc2ncccc2c1)c1cc2cc(F)ccc2[nH]1`?
12-LOX inh: 5.1%
